The values that follow come from the supplement of paper PMC10981050.

Where a name gives a salt, the structure may show the parent alone.

The test system of this experiment is OCI-AML2. The experiment can be described thus: cell viability relative to vehicle control; higher = less cytotoxic. The note with it: 10 µM; SRSF2 genotype: wt/wt. Summed up: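 After removal of identity-inconsistent compounds, the Selleck bioactive, kinase and epigenetic probe libraries were screened on CRISPR-edited mutant clones and isogenic wild-type clones of four leukaemia lines. Plates were 384-well, each well holding 2000 cells in 50 µL medium and receiving a single 10 µM acoustically dispensed dose. CellTiter-Glo luminescence was read 48 h later, after the supernatant was taken off. Genedata Screener was used to express viability as percent of the on-plate vehicle control.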
Turning to `NS(=O)(=O)c1cc2c(cc1Cl)N=CNS2(=O)=O` [Chlorothiazide], the cell viability came out at 109%.
The figure for `CC(C)CCCC(C)C1CCC2C3CCC4CC(O)CCC4(C)C3CCC12C` (configuration not stated) [Dihydrocholesterol] is 97.6%.
The figure for `CC(C)c1c(C(=O)Nc2ccccc2)c(-c2ccccc2)c(-c2ccc(F)cc2)n1CC[C@@H](O)C[C@@H](O)CC(=O)O` [Atorvastatin calcium (Lipitor)] is 45.6%.
The figure for `O=C1CCC(N2C(=O)c3ccccc3C2=O)C(=O)N1` (configuration not stated) [Thalidomide] is 91.4%.
With `COc1ccc(C2=N[C@@H](c3ccc(Cl)cc3)[C@@H](c3ccc(Cl)cc3)N2C(=O)N2CCNC(=O)C2)c(OC(C)C)c1` [Nutlin-3], the cell viability came out at 32.1%.
For `CC1(C)C(O[C@@H]2OC[C@@H](O)[C@H](O)[C@H]2O)CC[C@]23CC24CC[C@]2(C)[C@@H]([C@@]5(C)CC[C@@H](C(C)(C)O)O5)[C@H](O)C[C@@]2(C)C4C[C@@H](O[C@@H]2O[C@H](CO)[C@@H](O)[C@H](O)[C@H]2O)C13` (some centres not stated) [Astragaloside IV], the cell viability was 102%.
As to `COC(=O)N[C@H](C(=O)N[C@@H](Cc1ccccc1)[C@@H](O)CN(Cc1ccc(-c2ccccn2)cc1)NC(=O)[C@@H](NC(=O)OC)C(C)(C)C)C(C)(C)C` [Atazanavir sulfate], the cell viability is 97.3%.
The figure for `CCCCCCCC/C=C\CCCCCCCC(=O)OCC` [Ethyl Oleate] is 93.7%; for `O=CC[C@@H](O)[C@H](O)[C@H](O)CO` [2-Deoxy-D-glucose] it is 108%.
The figure for `C[S+](CC[C@H](N)C(=O)[O-])C[C@H]1O[C@@H](n2cnc3c(N)ncnc32)[C@H](O)[C@@H]1O` (some centres not stated) [Ademetionine] is 133%.
The figure for `O=C1c2ccccc2C(=O)C1c1ccccc1` [Phenindione (Rectadione)] is 113%; for `CNCC[C@@H](Oc1ccccc1C)c1ccccc1` [Atomoxetine HCl] it is 94.6%.
As for `CCNC(=O)[C@@H]1CCCN1C(=O)[C@H](CCCN=C(N)N)NC(=O)[C@H](CC(C)C)NC(=O)[C@@H](CC(C)C)NC(=O)[C@H](Cc1ccc(O)cc1)NC(=O)[C@H](CO)NC(=O)[C@H](Cc1c[nH]c2ccccc12)NC(=O)[C@H](Cc1cnc[nH]1)NC(=O)[C@@H]1CCC(=O)N1` [S3718 Leuprolide Acetate.cdx], the cell viability turned out to be 108%.
In the case of `Cc1onc(-c2c(F)cccc2Cl)c1C(=O)N[C@@H]1C(=O)N2[C@@H]1SC(C)(C)[C@@H]2C(=O)O` [Flucloxacillin sodium], the cell viability stood at 107%.
For `CC(CCc1ccccc1)NCC(=O)c1ccc(O)c(C(N)=O)c1` (configuration not stated) [Labetalone hydrochloride], the cell viability is 108%.
For the compound `COc1cc(C(=O)N(CCCc2ccccc2)Cc2ccc(CC(=O)O)cc2)cc(OC)c1C`, the cell viability was determined as 100%.
The figure for `O=C1N=C(O)NC1(c1ccccc1)c1ccccc1` [Phenytoin sodium (Dilantin)] is 94%.
The figure for `Cn1c(Nc2ccc(C(F)(F)F)cc2)nc2cc(Oc3ccnc(-c4ncc(C(F)(F)F)[nH]4)c3)ccc21` is 47.4%; for `CCc1cncnc1N1CCN(Cc2nc3ccc(C(F)(F)F)cc3[nH]2)CC1` it is 43.3%.
In the case of `N#Cc1cc(-c2n[nH]c(-c3ccncc3)n2)ccn1` [Topiroxostat], the cell viability stood at 100%.
The figure for `O=C1c2c(O)cc(O)cc2OC(c2ccc(O)c(O)c2)C1O` (configuration not stated) [Taxifolin (Dihydroquercetin)] is 96%; for `CC1(C)CCCC2(C)C1CCC1(C)OCCC12` (single isomer, unassigned; (-)) [(-)-Ambroxide] it is 103%.
The figure for `CCOc1nc2cccc(C(=O)OC(C)OC(=O)OC3CCCCC3)c2n1Cc1ccc(-c2ccccc2-c2nn[nH]n2)cc1` (configuration not stated) [Candesartan cilexetil (Atacand)] is 72.1%.
The figure for `COc1cc2c(=O)c3c(O)c([C@@H]4O[C@H](CO[C@@H]5OC[C@](O)(CO)[C@H]5O)[C@@H](O)[C@H](O)[C@H]4O)c(O)cc3oc2cc1O` [Polygalaxanthone III] is 97.3%; for `O=[N+]([O-])c1ccc2c(c1)S(=O)(=O)C=C2` [Stattic] it is 0.06%; for `CC(C)OC(=O)OCOP(=O)(CO[C@H](C)Cn1cnc2c(N)ncnc21)OCOC(=O)OC(C)C` [Tenofovir Disoproxil Fumarate] it is 22.9%.
Take `CC(=O)OC(C)(C)CCC(=O)[C@](C)(O)[C@H]1[C@H](O)C[C@@]2(C)[C@@H]3CC=C4[C@@H](C[C@H](O)[C@@H](O)C4(C)C)[C@]3(C)C(=O)C[C@]12C` [Curcurbitacin IIA]: the cell viability was 28.8%.
